Structures are written as SMILES.

For assay [1], the target named is Sphingosine kinase 1 (Homo sapiens) (UniProt Q9NYA1). As to conditions: at 1 µM.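 Further: mean SPHK1 inhibition value reported from the GSK PKIS kinase panel screen.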
Assay [2] concerns the target T1, Sphingosine kinase 2 (Homo sapiens) (UniProt Q9NRA0).
T1 sequence (whole entry): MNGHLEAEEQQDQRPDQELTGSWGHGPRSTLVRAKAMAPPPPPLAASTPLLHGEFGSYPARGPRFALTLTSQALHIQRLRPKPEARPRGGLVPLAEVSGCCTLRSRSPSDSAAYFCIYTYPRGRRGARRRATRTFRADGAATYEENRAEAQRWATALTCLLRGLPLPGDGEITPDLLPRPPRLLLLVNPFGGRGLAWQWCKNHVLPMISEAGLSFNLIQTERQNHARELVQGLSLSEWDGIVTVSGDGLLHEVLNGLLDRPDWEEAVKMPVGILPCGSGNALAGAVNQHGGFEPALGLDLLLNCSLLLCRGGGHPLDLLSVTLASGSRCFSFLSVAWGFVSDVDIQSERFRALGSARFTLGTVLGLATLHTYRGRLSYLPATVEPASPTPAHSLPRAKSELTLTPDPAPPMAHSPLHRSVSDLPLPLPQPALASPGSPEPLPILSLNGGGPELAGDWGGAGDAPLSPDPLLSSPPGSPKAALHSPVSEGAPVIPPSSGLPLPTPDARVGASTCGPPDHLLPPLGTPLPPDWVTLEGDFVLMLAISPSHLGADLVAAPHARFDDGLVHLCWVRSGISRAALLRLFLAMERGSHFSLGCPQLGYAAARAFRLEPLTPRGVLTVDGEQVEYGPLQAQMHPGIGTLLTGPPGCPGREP
As to conditions: at 0.1 µM.

The target in assay [3] is T1, Sphingosine kinase 2 (Homo sapiens). As to conditions: at 1 µM.
The target of assay [4] is Casein kinase II subunit alpha (Homo sapiens) (UniProt P68400). As to conditions: at 0.1 µM.
Sequence of Casein kinase II subunit alpha (Homo sapiens) (P68400 whole entry, looked up): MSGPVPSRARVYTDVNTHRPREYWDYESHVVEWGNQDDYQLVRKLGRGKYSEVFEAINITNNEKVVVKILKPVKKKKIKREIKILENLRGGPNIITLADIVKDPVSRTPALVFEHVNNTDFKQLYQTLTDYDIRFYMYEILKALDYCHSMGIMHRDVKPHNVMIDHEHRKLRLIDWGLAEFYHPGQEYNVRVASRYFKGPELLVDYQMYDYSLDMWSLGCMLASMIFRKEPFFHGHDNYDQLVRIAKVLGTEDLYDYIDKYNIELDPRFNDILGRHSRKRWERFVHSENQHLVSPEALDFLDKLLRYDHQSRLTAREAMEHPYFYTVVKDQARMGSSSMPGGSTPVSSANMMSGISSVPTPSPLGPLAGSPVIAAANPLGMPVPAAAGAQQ
The target is the same in assay [5]. As to conditions: at 1 µM.
Assay [6] concerns the target T2, Inhibitor of nuclear factor kappa-B kinase subunit alpha (Homo sapiens) (UniProt O15111).
T2 sequence (whole entry): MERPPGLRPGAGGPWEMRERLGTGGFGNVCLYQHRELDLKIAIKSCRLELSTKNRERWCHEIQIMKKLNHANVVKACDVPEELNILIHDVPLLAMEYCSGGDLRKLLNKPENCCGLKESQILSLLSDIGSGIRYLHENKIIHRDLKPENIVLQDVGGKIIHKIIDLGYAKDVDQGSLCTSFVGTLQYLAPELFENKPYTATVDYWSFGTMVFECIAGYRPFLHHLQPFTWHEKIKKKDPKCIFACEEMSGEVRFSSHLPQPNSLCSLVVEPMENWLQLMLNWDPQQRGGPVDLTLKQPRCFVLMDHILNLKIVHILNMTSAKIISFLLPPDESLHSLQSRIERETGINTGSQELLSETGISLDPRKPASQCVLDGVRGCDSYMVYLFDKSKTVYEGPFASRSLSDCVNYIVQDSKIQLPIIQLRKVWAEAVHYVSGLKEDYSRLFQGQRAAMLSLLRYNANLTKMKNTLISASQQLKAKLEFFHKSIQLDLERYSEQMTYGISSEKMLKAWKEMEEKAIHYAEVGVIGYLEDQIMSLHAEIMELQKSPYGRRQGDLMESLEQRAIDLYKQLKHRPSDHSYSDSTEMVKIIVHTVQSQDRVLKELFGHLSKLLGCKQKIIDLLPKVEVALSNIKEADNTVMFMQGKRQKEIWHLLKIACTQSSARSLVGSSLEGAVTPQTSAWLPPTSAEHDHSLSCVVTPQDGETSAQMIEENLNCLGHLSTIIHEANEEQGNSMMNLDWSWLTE
As to conditions: at 0.1 µM.

Assay [7] deals with T2, Inhibitor of nuclear factor kappa-B kinase subunit alpha (Homo sapiens). As to conditions: at 1 µM.
Assay [8] concerns the target T3, Inhibitor of nuclear factor kappa-B kinase subunit beta (Homo sapiens) (UniProt O14920).
T3 sequence (whole entry): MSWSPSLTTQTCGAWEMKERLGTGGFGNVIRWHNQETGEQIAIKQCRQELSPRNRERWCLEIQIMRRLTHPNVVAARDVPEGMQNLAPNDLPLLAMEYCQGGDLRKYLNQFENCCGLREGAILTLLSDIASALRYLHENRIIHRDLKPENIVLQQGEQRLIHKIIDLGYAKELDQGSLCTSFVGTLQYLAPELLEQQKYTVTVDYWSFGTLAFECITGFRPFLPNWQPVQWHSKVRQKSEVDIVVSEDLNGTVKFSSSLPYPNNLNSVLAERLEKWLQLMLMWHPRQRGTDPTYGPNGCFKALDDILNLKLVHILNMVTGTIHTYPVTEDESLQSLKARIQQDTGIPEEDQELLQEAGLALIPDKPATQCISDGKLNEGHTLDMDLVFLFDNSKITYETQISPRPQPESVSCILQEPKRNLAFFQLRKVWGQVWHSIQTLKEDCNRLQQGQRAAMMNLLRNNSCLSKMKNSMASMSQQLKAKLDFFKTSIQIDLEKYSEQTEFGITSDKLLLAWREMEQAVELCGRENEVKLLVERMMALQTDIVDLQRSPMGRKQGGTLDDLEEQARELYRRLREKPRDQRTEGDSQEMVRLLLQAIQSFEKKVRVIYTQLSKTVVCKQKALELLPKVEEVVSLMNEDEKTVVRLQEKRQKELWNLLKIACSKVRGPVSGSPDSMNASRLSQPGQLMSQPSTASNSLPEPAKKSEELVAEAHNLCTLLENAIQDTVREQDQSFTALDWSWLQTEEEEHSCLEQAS
As to conditions: at 0.1 µM.

Assay [9] has as its target T3, Inhibitor of nuclear factor kappa-B kinase subunit beta (Homo sapiens). As to conditions: at 1 µM.
For assay [10], the target named is T4, Inhibitor of nuclear factor kappa-B kinase subunit epsilon (Homo sapiens) (UniProt Q14164).
T4 sequence (whole entry): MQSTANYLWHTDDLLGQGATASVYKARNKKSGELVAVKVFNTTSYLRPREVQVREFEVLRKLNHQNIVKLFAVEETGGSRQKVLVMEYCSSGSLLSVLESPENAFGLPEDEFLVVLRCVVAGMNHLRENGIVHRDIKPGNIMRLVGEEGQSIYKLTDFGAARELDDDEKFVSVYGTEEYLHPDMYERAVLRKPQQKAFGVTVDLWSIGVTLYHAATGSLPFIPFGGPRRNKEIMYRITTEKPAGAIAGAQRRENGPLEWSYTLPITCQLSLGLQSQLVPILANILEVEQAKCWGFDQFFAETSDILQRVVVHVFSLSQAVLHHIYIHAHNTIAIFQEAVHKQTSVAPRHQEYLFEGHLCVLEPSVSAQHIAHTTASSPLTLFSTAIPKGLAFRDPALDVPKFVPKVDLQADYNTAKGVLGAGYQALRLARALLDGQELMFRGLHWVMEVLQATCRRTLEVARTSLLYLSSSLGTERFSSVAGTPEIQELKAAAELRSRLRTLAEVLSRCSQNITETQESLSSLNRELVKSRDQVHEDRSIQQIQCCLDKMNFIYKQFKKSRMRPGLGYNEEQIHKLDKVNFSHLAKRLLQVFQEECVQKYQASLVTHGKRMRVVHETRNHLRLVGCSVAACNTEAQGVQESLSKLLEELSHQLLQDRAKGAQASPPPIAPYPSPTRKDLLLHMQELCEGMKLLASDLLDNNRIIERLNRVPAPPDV
As to conditions: at 0.1 µM.

In assay [11] the target is T4, Inhibitor of nuclear factor kappa-B kinase subunit epsilon (Homo sapiens). As to conditions: at 1 µM.
In assay [12] the target is T5, Serine/threonine-protein kinase Nek1 (Homo sapiens) (UniProt Q96PY6).
T5 sequence (whole entry): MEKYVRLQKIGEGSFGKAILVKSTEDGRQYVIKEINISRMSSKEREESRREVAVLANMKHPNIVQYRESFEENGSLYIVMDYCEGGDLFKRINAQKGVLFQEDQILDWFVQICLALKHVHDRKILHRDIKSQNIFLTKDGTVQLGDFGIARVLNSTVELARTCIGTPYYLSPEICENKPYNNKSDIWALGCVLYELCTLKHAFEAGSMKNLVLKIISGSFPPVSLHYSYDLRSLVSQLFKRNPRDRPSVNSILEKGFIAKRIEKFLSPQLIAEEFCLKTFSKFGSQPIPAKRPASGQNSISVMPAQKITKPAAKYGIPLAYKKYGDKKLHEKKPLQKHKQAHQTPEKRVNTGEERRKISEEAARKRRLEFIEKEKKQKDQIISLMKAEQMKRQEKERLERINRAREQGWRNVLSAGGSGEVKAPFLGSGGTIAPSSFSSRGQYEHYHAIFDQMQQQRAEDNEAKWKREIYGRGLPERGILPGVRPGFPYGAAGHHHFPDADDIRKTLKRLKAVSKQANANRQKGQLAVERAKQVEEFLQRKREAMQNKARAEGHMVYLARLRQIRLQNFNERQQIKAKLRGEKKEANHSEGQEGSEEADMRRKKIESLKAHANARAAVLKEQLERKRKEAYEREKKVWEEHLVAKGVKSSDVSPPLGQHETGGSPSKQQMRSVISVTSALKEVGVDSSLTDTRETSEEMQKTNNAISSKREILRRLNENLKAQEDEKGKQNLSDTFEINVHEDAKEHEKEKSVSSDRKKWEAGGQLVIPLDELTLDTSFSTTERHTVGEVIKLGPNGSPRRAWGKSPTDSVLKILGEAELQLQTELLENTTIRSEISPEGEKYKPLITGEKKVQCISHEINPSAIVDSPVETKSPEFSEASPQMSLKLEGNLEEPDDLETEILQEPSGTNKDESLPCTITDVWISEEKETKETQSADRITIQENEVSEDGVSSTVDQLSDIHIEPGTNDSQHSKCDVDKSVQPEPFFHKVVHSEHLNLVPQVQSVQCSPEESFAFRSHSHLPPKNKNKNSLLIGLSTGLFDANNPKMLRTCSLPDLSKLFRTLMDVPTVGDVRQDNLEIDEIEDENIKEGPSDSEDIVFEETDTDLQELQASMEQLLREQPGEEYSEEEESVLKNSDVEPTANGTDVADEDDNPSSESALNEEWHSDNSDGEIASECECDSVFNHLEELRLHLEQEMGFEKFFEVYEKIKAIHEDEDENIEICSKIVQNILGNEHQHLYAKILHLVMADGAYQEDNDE
As to conditions: at 0.1 µM.

Assay [13] has as its target T5, Serine/threonine-protein kinase Nek1 (Homo sapiens). As to conditions: at 1 µM.
Assay [14] has as its target T6, Serine/threonine-protein kinase Nek2 (Homo sapiens) (UniProt P51955).
T6 sequence (whole entry): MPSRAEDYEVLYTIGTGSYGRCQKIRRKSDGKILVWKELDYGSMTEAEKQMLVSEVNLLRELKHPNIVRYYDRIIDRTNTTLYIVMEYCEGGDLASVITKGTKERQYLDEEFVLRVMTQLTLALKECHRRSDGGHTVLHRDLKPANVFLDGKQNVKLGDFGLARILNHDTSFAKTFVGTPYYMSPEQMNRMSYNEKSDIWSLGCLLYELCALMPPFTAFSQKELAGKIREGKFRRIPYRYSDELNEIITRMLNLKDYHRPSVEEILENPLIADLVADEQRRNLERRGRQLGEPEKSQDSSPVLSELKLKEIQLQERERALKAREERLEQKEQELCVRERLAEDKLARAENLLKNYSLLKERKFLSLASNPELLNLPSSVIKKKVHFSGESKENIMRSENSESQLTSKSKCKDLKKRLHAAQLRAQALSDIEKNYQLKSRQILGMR
As to conditions: at 0.1 µM.

Assay [15] has as its target T6, Serine/threonine-protein kinase Nek2 (Homo sapiens). As to conditions: at 1 µM.
Assay [16] concerns the target Serine/threonine-protein kinase Nek6 (Homo sapiens) (UniProt Q9HC98). As to conditions: at 0.1 µM.
Assay [17] shares this target. As to conditions: at 1 µM.
Assay [18] addresses Serine/threonine-protein kinase Nek7 (Homo sapiens) (UniProt Q8TDX7). As to conditions: at 0.1 µM.
For assay [19] the target is unchanged. As to conditions: at 1 µM.
The target of assay [20] is T7, Serine/threonine-protein kinase Nek9 (Homo sapiens) (UniProt Q8TD19).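 Further: reported value is the mean percent inhibition of NEK9.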
T7 sequence (whole entry): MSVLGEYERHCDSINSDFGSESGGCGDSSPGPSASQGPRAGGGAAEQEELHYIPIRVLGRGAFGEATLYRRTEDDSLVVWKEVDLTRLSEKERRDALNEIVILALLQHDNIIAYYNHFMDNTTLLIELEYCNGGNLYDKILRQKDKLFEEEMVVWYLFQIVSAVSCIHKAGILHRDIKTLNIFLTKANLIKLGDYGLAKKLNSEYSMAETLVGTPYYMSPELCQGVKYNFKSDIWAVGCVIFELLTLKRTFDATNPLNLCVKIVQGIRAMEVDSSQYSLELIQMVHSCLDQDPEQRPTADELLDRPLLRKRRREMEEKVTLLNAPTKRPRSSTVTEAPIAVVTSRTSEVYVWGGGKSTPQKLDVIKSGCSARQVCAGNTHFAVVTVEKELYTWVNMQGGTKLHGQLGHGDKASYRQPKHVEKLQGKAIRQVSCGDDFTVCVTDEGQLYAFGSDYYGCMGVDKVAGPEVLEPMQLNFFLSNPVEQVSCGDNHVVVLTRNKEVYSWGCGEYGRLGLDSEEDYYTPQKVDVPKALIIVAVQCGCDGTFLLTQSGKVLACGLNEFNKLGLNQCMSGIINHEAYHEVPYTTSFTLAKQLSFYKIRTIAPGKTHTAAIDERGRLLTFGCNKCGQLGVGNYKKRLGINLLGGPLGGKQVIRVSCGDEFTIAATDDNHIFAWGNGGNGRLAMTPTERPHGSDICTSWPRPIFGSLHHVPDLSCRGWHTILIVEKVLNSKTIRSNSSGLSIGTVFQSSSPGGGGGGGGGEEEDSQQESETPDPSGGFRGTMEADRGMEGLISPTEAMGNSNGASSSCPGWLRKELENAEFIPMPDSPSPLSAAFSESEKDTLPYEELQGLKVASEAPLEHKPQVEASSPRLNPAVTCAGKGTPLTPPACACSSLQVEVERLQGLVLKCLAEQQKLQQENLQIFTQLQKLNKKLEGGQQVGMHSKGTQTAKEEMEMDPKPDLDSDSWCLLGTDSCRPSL
As to conditions: at 0.1 µM.

Sequence of Serine/threonine-protein kinase Nek6 (Homo sapiens) (Q9HC98 whole entry): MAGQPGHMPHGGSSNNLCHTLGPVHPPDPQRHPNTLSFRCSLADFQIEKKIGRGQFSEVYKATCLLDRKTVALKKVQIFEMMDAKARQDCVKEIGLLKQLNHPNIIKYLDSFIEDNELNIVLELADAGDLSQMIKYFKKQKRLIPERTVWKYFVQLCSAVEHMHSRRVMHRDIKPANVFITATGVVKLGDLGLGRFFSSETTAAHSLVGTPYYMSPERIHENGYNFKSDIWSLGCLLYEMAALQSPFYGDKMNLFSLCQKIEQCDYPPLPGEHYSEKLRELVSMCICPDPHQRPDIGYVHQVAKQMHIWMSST
Sequence of Serine/threonine-protein kinase Nek7 (Homo sapiens) (Q8TDX7 whole entry, looked up): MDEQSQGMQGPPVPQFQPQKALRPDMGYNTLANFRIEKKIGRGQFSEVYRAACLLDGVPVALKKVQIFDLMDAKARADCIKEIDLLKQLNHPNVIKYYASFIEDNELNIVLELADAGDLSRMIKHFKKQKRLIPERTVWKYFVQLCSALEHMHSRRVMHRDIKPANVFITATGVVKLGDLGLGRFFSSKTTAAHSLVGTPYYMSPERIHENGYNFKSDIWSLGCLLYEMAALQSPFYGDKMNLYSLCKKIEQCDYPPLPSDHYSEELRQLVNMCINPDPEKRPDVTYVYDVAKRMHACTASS
Sequence of Sphingosine kinase 1 (Homo sapiens) (Q9NYA1 whole entry): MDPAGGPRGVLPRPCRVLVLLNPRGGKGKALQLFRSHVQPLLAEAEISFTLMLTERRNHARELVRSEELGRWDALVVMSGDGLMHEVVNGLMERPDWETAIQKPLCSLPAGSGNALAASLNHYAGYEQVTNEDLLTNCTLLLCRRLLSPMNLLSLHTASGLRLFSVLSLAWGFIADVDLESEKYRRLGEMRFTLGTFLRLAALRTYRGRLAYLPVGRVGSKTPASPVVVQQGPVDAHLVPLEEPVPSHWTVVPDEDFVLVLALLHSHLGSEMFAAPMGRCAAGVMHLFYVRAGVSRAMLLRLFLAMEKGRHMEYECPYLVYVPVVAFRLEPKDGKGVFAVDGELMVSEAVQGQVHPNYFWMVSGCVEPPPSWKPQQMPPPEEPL

Broadly, the inhibition is the relative decrease from the control value, in per cent. In the case of `NC(=O)c1ccc2c(-c3ccnc(NCCCO)n3)c(-c3ccc(F)cc3)nn2c1`, the inhibition in assay [1] is -1.09%; in assay [2], 0.78%; in assay [3], -0.19%; in assay [4], 3.49%; in assay [5], 3.53%; in assay [6], 8.35%. Moreover, the inhibition is 4.86% in [7]; 7.11% in assay [8]; 2.1% in [9]; 4.91% in assay [10]; 3.59% in assay [11]; 2.6% in assay [12]. In addition, the inhibition in assay [13] was 3.93%; in assay [14], 5.07%; in [15] it was 6.59%; in [16], 1.23%; in assay [17] it was -0.99%; in [18], 6.38%. The inhibition came out at 4.14% in assay [19] and 5.71% in assay [20].
